# According to PubChem BioAssay (NCI):
# This is part of a sample that, as a whole, favours compounds with a hit. Of some 79,000 tested, about 15% had one in any assay. Unmarked numbers belong to inactive results. Calls of active or inactive are those of the source. No stated cut-off is given here; in the data, active means growth inhibition above about 70%; inactive means the rest.
# Legend:
# [1] = NCI Yeast Anticancer Drug Screen. Data for the rad50 strain (AID 155);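 further: 0% = growth of vehicle-only cultures of the same strain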; conditions: S. cerevisiae rad50 strain growth inhibition, stronger effect = higher value
# How it was run: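 Readout: growth inhibition relative to vehicle-treated cultures. Compound exposure was carried out in a genetically defined yeast strain deficient in DNA damage repair.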
# [2] = NCI Yeast Anticancer Drug Screen. Data for the mec2-1 strain (AID 157); conditions: S. cerevisiae mec2-1 strain, stronger effect = higher value
# How it was run: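 Each compound was tested on mec2-1 yeast, a strain altered in DNA damage repair or cell cycle control. Growth inhibition is reported relative to vehicle.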
# [3] = NCI Yeast Anticancer Drug Screen. Data for the sgs1 mgt1 strain (AID 161);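 further: 0% = growth of cultures given vehicle only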; conditions: S. cerevisiae sgs1 mgt1 strain, stronger effect = higher value
# How it was run: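 Test agents were incubated with a DNA-repair-mutant yeast strain. Growth was then read and compared against vehicle-treated controls.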
# [4] = NCI Yeast Anticancer Drug Screen. Data for the cln2 rad14 strain (AID 165);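 further: 0% = growth equal to vehicle treated cultures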; conditions: S. cerevisiae cln2 rad14 strain, stronger effect = higher value
# How it was run: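 Test compounds were added to cln2 rad14 yeast cultures; inhibition of growth was then determined by comparison with vehicle treatment.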
# [5] = NCI Yeast Anticancer Drug Screen. Data for the bub3 strain (AID 167); conditions: S. cerevisiae bub3 mutant strain, stronger effect = higher value
# How it was run: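 Readout: yeast growth inhibition, expressed relative to vehicle-only wells. The test organism is a mutant strain from a panel with lesions in DNA repair or checkpoint genes.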
# [6] = NCI Yeast Anticancer Drug Screen. Data for the mlh1 rad18 strain (AID 175); conditions: S. cerevisiae mlh1 rad18 strain growth inhibition, stronger effect = higher value
# How it was run: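 Inhibition values reflect reduced growth of mutant yeast versus vehicle-treated controls following compound exposure; the mutations affect DNA damage repair.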
# [7] = at 5.0 µM (retest, dose inferred, filed as 0.5)
# [8] = at 50.0 µM (retest, dose inferred, filed as 5.0)
Compound,"growth inhibition [1, 7]","growth inhibition [1, 8]",growth inhibition ([1]; at 50.0 µM),"growth inhibition [2, 7]","growth inhibition [2, 8]",growth inhibition ([2]; at 50.0 µM),"growth inhibition [3, 7]","growth inhibition [3, 8]",growth inhibition ([3]; at 50.0 µM),"growth inhibition [4, 7]","growth inhibition [4, 8]",growth inhibition ([4]; at 50.0 µM),"growth inhibition [5, 7]","growth inhibition [5, 8]",growth inhibition ([5]; at 50.0 µM),"growth inhibition [6, 7]","growth inhibition [6, 8]",growth inhibition ([6]; at 50.0 µM)
Cc1cc(C(=C2C=CC(=Nc3ccccc3)C=C2)c2ccc(Nc3ccccc3)cc2)ccc1N,6%,60%,43.8%,7%,82% (active),88.4% (active),-5%,79% (active),65.3%,-8%,69%,25.5%,30%,75% (active),83.3% (active),13%,71% (active),-23.6%
Oc1c(Cl)cc(Cl)cc1C(c1cc(Cl)cc(Cl)c1O)C(Cl)(Cl)Cl,-2%,99% (active),99% (active),0%,100% (active),99.5% (active),-4%,99% (active),99.5% (active),-2%,97% (active),98.7% (active),-2%,99% (active),99.2% (active),0%,99% (active),99.2% (active)
CC1=C(Cl)C[C@@H](/C(C)=C\Cl)O[C@@]1(O)C(Br)Br,31%,92% (active),91.8% (active),24%,94% (active),93.4% (active),40%,93% (active),93.5% (active),20%,90% (active),91.2% (active),40%,91% (active),92.3% (active),65%,92% (active),15.1%
CCC1C[N+]2=C(c3cc(OC)c(OC)cc3CC2)c2c1cc1n2CCc2cc(OC)c(OC)cc2-1 (configuration not stated),99% (active),99% (active),93% (active),100% (active),99% (active),94.8% (active),99% (active),99% (active),94.5% (active),96% (active),99% (active),92.8% (active),99% (active),99% (active),93.5% (active),97% (active),99% (active),93.6% (active)
COc1ccc(/C=C2/C(=O)ON=C2C)cc1,12%,10%,76% (active),5%,41%,45.8%,-6%,29%,41.8%,-12%,26%,46%,11%,23%,88.5% (active),11%,12%,23.7%
CCCCCCCCCCCCSC(=N)N,86% (active),98% (active),51.3%,21%,99% (active),99% (active),84% (active),98% (active),46.5%,20%,98% (active),97.2% (active),72% (active),95% (active),98.7% (active),49%,99% (active),64.2%
CCCCCCCCCCCCNCCCc1ccccc1,99% (active),98% (active),98.1% (active),100% (active),99% (active),99.2% (active),100% (active),99% (active),98.5% (active),99% (active),97% (active),98.8% (active),99% (active),99% (active),98% (active),99% (active),99% (active),98.5% (active)
CC(CSc1n[nH]c(=S)s1)c1ccccc1 (configuration not stated),7%,93% (active),97.1% (active),11%,96% (active),95.8% (active),14%,96% (active),95.8% (active),1%,93% (active),95.2% (active),23%,94% (active),96.3% (active),12%,94% (active),95.1% (active)
NNc1cccc([N+](=O)[O-])c1,12%,68%,76.8% (active),0%,71% (active),84.2% (active),10%,50%,57.2%,24%,67%,72.6% (active),-6%,94% (active),81.8% (active),11%,94% (active),78% (active)
Oc1ccc(Cl)cc1Cc1cc(Cl)ccc1O,-1%,99% (active),3.65%,-3%,99% (active),10.3%,0%,99% (active),-2.55%,-16%,99% (active),24.6%,-3%,99% (active),16.6%,-5%,99% (active),-7.85%
CC1=CC[C@@H]2[C@@H](CC[C@@]2(C)O)C(C)(C)[C@H]1CC[C@@H]1[C@@]2(C)CCC(=O)C(C)(C)O[C@@H]2CC[C@]1(C)O,20%,57%,74.8% (active),13%,37%,62.9%,-1%,78% (active),72.2% (active),16%,70% (active),55.2%,10%,73% (active),62.1%,25%,62%,22.9%
C=CCO/N=C/c1cc(NC(=S)c2ccoc2C)ccc1Cl,13%,86% (active),83.9% (active),6%,86% (active),85.5% (active),1%,85% (active),83.2% (active),-11%,80% (active),84.3% (active),-4%,90% (active),80.4% (active),4%,91% (active),76.7% (active)
Fc1cccc(F)c1C1SCc2nc3cc4ccccc4cc3n21 (configuration not stated),35%,83% (active),23.1%,24%,66%,56.3%,23%,47%,78.5% (active),27%,31%,80.1% (active),30%,75% (active),80.2% (active),28%,75% (active),42.5%
COC1CC(C)C(OC)c2cc(O)cc(c2O)NC(=O)/C(C)=C/C=C\C(C)C(OC(N)=O)/C(C)=C\C(C)C1OC (configuration not stated),94% (active),97% (active),91.2% (active),95% (active),97% (active),92.5% (active),97% (active),98% (active),91.3% (active),88% (active),95% (active),89.8% (active),97% (active),98% (active),90.7% (active),96% (active),97% (active),90% (active)
Oc1ccc2ccccc2c1N=Nc1ccccn1,35%,91% (active),98.2% (active),-4%,96% (active),96.7% (active),19%,96% (active),97.3% (active),10%,94% (active),92.8% (active),-26%,92% (active),96.7% (active),27%,94% (active),97.7% (active)
Cc1nn(CCO)c(C)c1N=[N+]([O-])c1c(C)nn(CCO)c1C,12%,98% (active),88.8% (active),12%,98% (active),91.8% (active),24%,98% (active),89.3% (active),9%,95% (active),86% (active),20%,97% (active),90.6% (active),27%,98% (active),89.1% (active)
Nc1ccc(Oc2ccccc2)c(Cl)c1,10%,91% (active),97.6% (active),-15%,30%,92.5% (active),4%,61%,97.6% (active),3%,60%,93.5% (active),69%,52%,90.5% (active),7%,72% (active),98% (active)
O=C1C=Cc2ccccc2/C1=C/c1nc(-c2ccccc2)oc1O,-2%,97% (active),89.5% (active),-15%,98% (active),91.8% (active),17%,97% (active),49.5%,2%,97% (active),86.5% (active),0%,98% (active),92.7% (active),5%,97% (active),90% (active)
Cc1nc([N+](=O)[O-])c(Sc2nncc(-c3ccccc3)n2)n1C,8%,34%,97.3% (active),4%,38%,97.5% (active),7%,28%,95% (active),-5%,9%,93% (active),1%,21%,97.6% (active),8%,43%,97.5% (active)
